Screens (PubChem)
In the library only some 3.5% were active in any assay of this set; here they are far more common.
GPR151 ag – activators of human GPR151 | Q8TDV0 | PathHunter beta-arrestin GPR151 cells, luminescence | activation, % at 11.2 µM | 1% of 650,000 active | AID 1508602; in the data active means activation above about 4.9%
TEAD-YAP block – TEAD-YAP interaction inhibition; 1.4% of 640,000 active; AID 1259422; inhibition, % at 9.12 µM; HEK-TIYL cells, TEAD-Gal4/YAP UAS-luciferase luminescence; in the data active means inhibition above about 32%
FBW7 activator – human FBW7 E3 ligase activation, primary screen; Q969H0; AlphaScreen FBW7–phospho-cyclin E peptide binding, activator screen; normalized activity (activation), % at 26.1 µM; 0.13% of 650,000 active; in the data active means normalized activity above about 1.9%;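 further: purified mutant Fbw7 with reduced substrate affinity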
MITF inh – blocks human microphthalmia-associated transcription factor | 0.91% of 650,000 active | O75030 | AlphaScreen MITF homodimerization, bead proximity signal | inhibition, % at 2.6 µM; in the data active means inhibition above about 50%
Target sequence (O75030 whole entry, looked up): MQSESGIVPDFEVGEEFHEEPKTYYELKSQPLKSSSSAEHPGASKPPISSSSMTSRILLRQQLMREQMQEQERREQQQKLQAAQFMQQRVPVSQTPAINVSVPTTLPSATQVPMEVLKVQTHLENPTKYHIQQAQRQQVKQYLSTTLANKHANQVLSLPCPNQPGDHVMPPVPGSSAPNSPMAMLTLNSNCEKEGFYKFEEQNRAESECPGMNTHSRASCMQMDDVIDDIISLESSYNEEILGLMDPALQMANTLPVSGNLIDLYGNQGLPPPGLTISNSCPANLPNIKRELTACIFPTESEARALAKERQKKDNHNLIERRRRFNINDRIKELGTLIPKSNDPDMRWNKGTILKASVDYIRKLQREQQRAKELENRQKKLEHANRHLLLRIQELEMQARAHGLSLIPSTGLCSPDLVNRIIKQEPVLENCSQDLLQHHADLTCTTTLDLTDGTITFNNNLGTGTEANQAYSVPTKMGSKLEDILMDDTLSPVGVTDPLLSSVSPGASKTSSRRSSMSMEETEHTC
Each line names hits and unclear results; the compound was inactive in the other large screens; ! = a repeat was not active.

C=CCN(CC=C)S(=O)(=O)c1ccc(C(=O)Nc2sc3c(c2C(=O)OCC)CCC3)cc1	none
CN=c1scc(-c2ccccc2Br)n1/N=C/c1ccco1	none
O=C(NCCCc1ccncc1)C1CC12CCN(C(=O)C1=CCCCC1)CC2 (configuration not stated)	none
COc1cc(-c2nc3c(c(Cc4ccccc4)nn3-c3ccccc3)c3cc(OC)c(OC)cc23)ccc1O	none
CCOc1ccc2nc(NC(=O)c3cccc(N4C(=O)C5CC=CCC5C4=O)c3)sc2c1 (configuration not stated)	none
CCn1c(=O)c(-c2ccc3ccccc3n2)cc2ccccc21	none
COCCNc1nc(-c2cc(OC)c(OC)c(OC)c2)nc2ccccc12	TEAD-YAP block 32
CC(=O)Oc1ccc(-c2cnc3ccccc3n2)cc1	TEAD-YAP block 40
COc1cc(/C=N/NC(=O)c2c(C)nc3ccc(Cl)cn23)cc(OC)c1OC	FBW7 activator 16.1
Cn1c(-c2ccccc2)cn2cc(-c3cccc([N+](=O)[O-])c3)nc12	TEAD-YAP block 99
Nc1ccc(-c2cnn3c(NCCc4cccnc4)ccnc23)cc1	none
CC(C)n1c(=S)[nH]c2c(sc3ccc([N+](=O)[O-])cc32)c1=O	none
O=C(CN1C(=O)C2C3C=CC(C3)C2C1=O)Nc1nnc(C(F)(F)F)s1 (configuration not stated)	none
CCn1c(C)[n+](CC)c2ccc(C(=O)N(C)C)cc21	none
COc1ccc(CC(=O)NCc2cccc(CNC(=O)Cc3ccc(OC)cc3)c2)cc1	none
O=C(Cn1cncn1)N/N=C/c1cc(Br)ccc1O	MITF inh 57
N#C/C(=C\c1ccccc1)C(=O)Nc1cccc(S(=O)(=O)NCc2ccco2)c1	none
CCOC(=O)c1c(C)c(C(=O)Nc2ccc(OC)cc2OC)c(C)n1CC	TEAD-YAP block 46
CCOC(=O)c1csc2c1CCC/C2=N\O	TEAD-YAP block 48
O=C1CN(C(=O)c2cc([N+](=O)[O-])ccc2Cl)c2ccccc2N1	TEAD-YAP block 59.4
COC(=O)c1oc2ccc(OC)cc2c1N	none
O=S(=O)(c1c(Cl)cccc1Cl)N1CCN(Cc2ccc3c(c2)OCO3)CC1	none
CCc1ccc(NC(=O)C(=O)NCCN2CCN(Cc3ccccc3F)CC2)cc1	none
O=C(c1cccc(Nc2nccc(-c3ccc4nc(C5CC5)[nH]c(=O)c4c3)n2)c1)N1CCCC1	none
CC1C(=O)C(=O)/C(=C\c2ccccc2)C1=O (configuration not stated)	MITF inh 82
Cc1[nH]c2ccccc2c1C(=O)CCl	FBW7 activator 2.3
CCOc1ccc(N(CCC#N)C(=O)CCl)cc1	TEAD-YAP block 46
COc1cc(/C=C2\SC(N)=NC2=O)ccc1OCC(=O)Nc1ccc(C)cc1	TEAD-YAP block 34
C/C(=C\c1ccccc1)CN1CCN(c2ccccn2)CC1	none
CSc1nc2n(n1)C(c1ccccc1)C=C(C)N2 (configuration not stated)	none
Cc1cc(C(=O)N/N=C/c2ccccc2OC(F)F)c2ccccc2n1	TEAD-YAP block 34
CC(C)=CCN1CCN(Cc2cccc(OCCO)c2)CC1CCO (configuration not stated)	none
c1ccc(CN2CCC(Nc3nc(NC4CC4)c4ncn(-c5ccsc5)c4n3)CC2)cc1	TEAD-YAP block 36
CC(=O)NC1=NC(=O)/C(=C/c2cc(C)n(-c3ccc4c(c3)OCO4)c2C)S1	none
CC1C(c2ccc3ccccc3n2)=CNc2ccccc21 (configuration not stated)	TEAD-YAP block 41
CC(C)n1cnc2c(NCc3nc4ccccc4[nH]3)nc(Nc3nccc4ccccc34)nc21	TEAD-YAP block 42.9
COc1cc2cc3c(N)c(C(=O)NCc4ccco4)sc3nc2cc1OC	none
O=C(Nc1nc(-c2ccccc2)cs1)c1ccc(Cl)s1	none
O=C(N1CCCCCC1)N1c2ccccc2C=Cc2ccccc21	TEAD-YAP block 36
Nc1nc2ncc(CNc3ccc(C(=O)NC(CCC(=O)O)C(=O)O)cc3)nc2c(=O)[nH]1 (configuration not stated)	none
O=C(c1cccnc1)N1CCN(Cc2ccccc2)CC1	none
O=C(NCCCN1CCN(c2ccccc2)CC1)c1ccccc1	none
CCN1C(=O)CC(Sc2ccccc2N)C1=O (configuration not stated)	none
CCOc1ccccc1NC(=O)CSc1nc2ccc(OC)cc2cc1C#N	TEAD-YAP block 48
O=C(N/N=C/c1ccc(O)cc1O)c1ccc(Br)cc1	TEAD-YAP block 42.2
CCCCN1C(=O)c2cccc3c(NC(=O)c4ccc(C#N)cc4)ccc1c23	TEAD-YAP block 48.3
COc1ccc(-c2nn(CCC(=O)O)cc2C=C2C(=O)NC(=O)NC2=O)cc1	none
Cc1cc(Nc2ccc3c(c2)OCO3)nc(Nc2nccc3ccccc23)n1	TEAD-YAP block 35
O=C(Nc1ccncc1)c1ccc(C(=O)c2ccccc2)cc1	TEAD-YAP block 55.3
Cc1ccc(N2C(=O)c3cccc4c(N5CCCCC5)ccc(c34)C2=O)c2cccnc12	none
CCN1C(=O)C(=Cc2ccc(-c3cccc(C(=O)O)c3)o2)C(=O)N(CC)C1=S	none
CCN(CC)CCOCCOc1ccc2ccccc2c1	none
c1cc2c(cc1CNc1ccc3ncc(-c4ccc5c(c4)OCO5)n3n1)OCO2	none
CCCCCOc1ccc(N/C(N)=N/c2nc(C)cc(C)n2)cc1	TEAD-YAP block 37
Fc1ccccc1-c1cnn2ccc(NCc3cccnc3)nc12	TEAD-YAP block 42
COc1ccc(-c2cc3nc4c(c(NCCN)n3n2)CCC4)cc1OC	none
O=C(NCCO)Nc1ccc2nc(-c3ccco3)c(-c3ccco3)nc2c1	MITF inh 89
CC(C)(C)OC(=O)CS(=O)c1ccc(S(C)(=O)=O)cc1[N+](=O)[O-] (configuration not stated)	none
CCCCNC(=O)CSc1nnc(-c2cccnc2)n1-c1ccccc1OC	none
COc1ccc(NC(=O)c2cc(C(C)C)n(-c3nc4ccccc4s3)n2)cc1OC	TEAD-YAP block 56
Cc1nnc2n(C)c(=O)c3c4c(sc3n12)CCC4	none
CC(C)NC(=O)CCCCCn1nnc2ccccc2c1=O	none
COc1cccc(NC(=O)c2ccc(NCc3ccccc3Cl)c([N+](=O)[O-])c2)c1	TEAD-YAP block 52
O=C(CCl)N(c1ccccc1)c1ccccc1	TEAD-YAP block 66
O=c1cnn([C@@H]2O[C@H](CO)[C@@H](O)[C@H]2O)c(=O)[nH]1	TEAD-YAP block 48
CS(=O)(=O)Nc1cccc(-c2cnn3c(N4CCCCC4CCO)ccnc23)c1 (configuration not stated)	none
Cc1ccc(Nc2c3c(c(C#N)c4nc5ccccc5n24)CCC3)cc1C	FBW7 activator 2.2
CCOC(=O)C1=C(C)NC(=O)NC1c1ccc(-c2ccccc2)cc1 (configuration not stated)	TEAD-YAP block 40
CCOc1c(Cl)cc(C(=O)OCC(=O)N2c3ccccc3NC(=O)C2(C)C)cc1OC	TEAD-YAP block 32
c1cn2c(-c3ccoc3)cnc2c(Nc2ccc3[nH]ccc3c2)n1	TEAD-YAP block 81
COC(=O)CN1Cc2ccccc2C1=O	none
Cc1ncc(CO)c(/C=N/Nc2cccc(Cl)n2)c1O	none
Cc1cc(Nc2ccc(Br)cc2)nc(-n2nc(C)cc2C)n1	TEAD-YAP block 64
CCN(CC)C(=O)Nc1ccc2nc(-c3ccco3)c(-c3ccco3)nc2c1	MITF inh 73
COc1cccc(-c2cnc3ccc(NC4CCC(O)CC4)nn23)c1 (configuration not stated)	TEAD-YAP block 64
c1ccc2c(c1)ncn2CC1CCCCC1	none
